Among all 4,100 compounds or so, about 1,600 (39%) were called active. About 25% were inconclusive and are not listed. The list shows a part of the results. Values without a mark were called inactive. Calls come from the whole dose curve; as a rule, active = well fitted inhibition curve with a large enough effect; inconclusive = small, poorly fitted or top-dose-only effect; inactive = no such curve, though single readings can be large or run the other way.
Experiment: qHTS Validation assay for Inhibitors of Plasmodium falciparum Dd2 growth in vitro; note: nearly all actives have a fitted effect of over 70% in size
Settings: P. falciparum Dd2 in RBCs, SYBR Green growth, 72 h; series mostly up to 28.7 µM; activity change, negative = inhibition: at the top concentration
Source text: Malaria, a parasitic disease spread to humans through the bite of a Plasmodium infected Anopheles mosquito, continues to be a global health burden affecting millions of people, with an estimated 228 million cases and 405,000 deaths in 2018. Concerns about safety and limitations of current antimalarial treatments strongly emphasize the need to develop new therapeutic options. The scarce number of chemotypes and validated drug targets with efficacy against the liver stage, have hindered development of new antimalarials. To address this, a chemoprophylactic drug discovery effort was conducted through a combined phenotypic high-throughput asexual blood stage and liver stage screen, providing a robust foundation to identify liver-stage active lead chemotypes. Compounds were initially screened against Plasmodium falciparum Dd2 strain parasites using a in vitro SYBRGreen-1 based 72 hr proliferation assay to identify novel chemotypes to advance to liver stage assays. NIH/NCATS Early Translation Branch Assay Submitter (PI): Anton Simeonov Ph.D.
[…] Assay Protocol: PROTOCOL TABLE (as described by Inglese et al., 2007) SEQUENCE No. (e.g., 1, 2, 3, etc.); PARAMETER (e.g., Cells, Incubation, Reagent, etc.); VALUE; DESCRIPTION SEQUENCE, Parameter, Description 1; Reagent; 3 uL complete malaria growth medium, 1536 TC treated Black clear bottom plate 2; Controls; 23 nL positive control artesunate (300 nM final) to column 1; Neutral control DMSO to columns 2-4 3; Compound; 23 nL of compounds in dose response concentration (29 uM to 0.5 nM final) 4; Reagent; 5 uL malaria infected red blood cells (2.5% hematocrit final, 0.3% parasitemia 5; Time; 72 hours at 37C (5% O2, 5% CO2, 90% N2; 95% Rh) 6; Reagent; 2 uL lysis buffer/SYBRGreen-1, 25 sec shake immediately following dispense 7; Time; ~16 hours at 37C (5% O2, 5% CO2, 90% N2; 95% Rh) 8; Detector; EnVision (PerkinElmer) bottom read at 485/14nm excitation and 535/25 nm emission NOTES (numbers refer to sequence above): 1; Complete Malaria Growth Media: 1X RPMI-1640 w/L-glutamine, 5.5g/L Albumax II, 367 uM Hypoxanthine, 25 mM HEPES, 0.25% Sodium Bicarbonate, 35 uM Gentamicin sulfate 2; Controls were added using the Kalypsis Pintool (Wako USA) equipped with 1536 pinhead 3; Compounds were added in a 7-point, titration with a high final concentration of 29 uM by Pintool from seven inter-plate titrations of library plates and two DMSO control plates at the beginning and end (see Yasgar et al., 2008). 4; Red blood cells infected with Plasmodium falciparum Dd2 parasites were used. 6; Lysis buffer: 20 mM Tris-HCl, 10 mM EDTA, 0.16% Saponin, 1.6% Triton-X, 10X SYBR Green. REFERENCE: Inglese J, Shamu CE, Guy RK. 2007. Reporting data from high-throughput screening of small-molecule libraries. Nat Chem Biol. doi:10.1038/nchembio0807-438 Yasgar A, Shinn P, Jadhav A, Auld D, Michael S, Zheng W, Austin CP, Inglese J, Simeonov A. 2008. Compound Management for Quantitative High-Throughput Screening. J Lab Autom 13:79-89. doi:10.1016/j.jala.2007.12.004
% is set by controls: 0 for no effect and ±100 for the full control effect; potency is the fitted concentration of half-maximal effect.

| SMILES | activity change, negative = inhibition [%] | Potency |
| --- | --- | --- |
| CCCCOc1cccc(C(=O)N(Cc2ccc(Br)o2)C2CCS(=O)(=O)C2)c1 (stereo unspecified) | 0 | – |
| COc1ccc(C)cc1NCc1cc(=O)oc2cc(-c3ccccc3)c(O)cc12 | – | 5.31 µM (active) |
| c1cc(-c2noc([C@@H]3Cc4nc[nH]c4CN3CC3CCCCC3)n2)ccn1 | – | 21.7 µM (active) |
| COc1ccc(NC(=O)c2ccc(-c3nnc4ccc(NC(=O)C5CCC5)cn34)cc2)cc1 | – | 4.22 µM (active) |
| O=C(Nc1cccc(-c2nnc3n2CCCC3)c1)c1ccoc1 | -11.3 | – |
| CCCCNC(=O)c1cccc2c1CCN2S(=O)(=O)c1cccc(C)c1 | -16.4 | – |
| COc1ccc(Nc2cnc3ccc(-c4ccc(OC)c(OC)c4)nn23)cc1 | – | 1.72 µM (active) |
| O=C(Nc1c(C(=O)N2CCN(c3ccc(F)cc3)CC2)oc2ccccc12)c1ccco1 | 10 | – |
| COc1cccc(OC)c1C(=O)Nc1cccc(-c2nc3cc(C)cc(C)c3o2)c1 | 46.6 | – |
| CCN(c1ccccc1)S(=O)(=O)c1ccc(NC(=O)c2cc(=O)c3cc(C)ccc3o2)cc1 | 44 | – |
| CC(=O)N1CCc2cc(S(=O)(=O)NC(Cc3ccccc3)C(=O)Nc3cc(C)cc(C)c3)ccc21 (stereo unspecified) | -21.5 | – |
| Cc1cn2nc(C(=O)N3CCC(NC(=O)c4ccc(F)cc4)CC3)cc2c(=O)[nH]1 | 9.32 | – |
| Clc1ccc(Cn2ncc3c(N4CCOCC4)ncnc32)cc1 | 12.7 | – |
| CCCCSc1nnc2c(n1)OC(C)N(C(C)=O)c1ccccc1-2 (stereo unspecified) | 9.17 | – |
| COc1ccc(C(=O)N2CCCn3cc(-c4ccccc4F)nc32)cn1 | 19.7 | – |
| Fc1ccc(N2CCN(Cc3cccn3-c3nnc(N4CCN(C5CCCCC5)CC4)s3)CC2)cc1 | – | 11.9 µM (active) |

| SMILES | activity change, negative = inhibition [%] | Potency |
| --- | --- | --- |
| Cc1nc2c(c(N3CCCC(COc4cccc(F)c4)C3)n1)CCNCC2 (stereo unspecified) | – | 8.41 µM (active) |
| O=c1[nH]c(N2CCOCC2)nc2c1CCN(Cc1ccccc1C(F)(F)F)CC2 | – | 4.73 µM (active) |
| Cc1cc(C)c(S(=O)(=O)n2ccc(-c3ccc(OCCN(C)c4ccccn4)cc3)n2)c(C)c1 | – | 7.5 µM (active) |
| CC1=C(CC(=O)c2ccc(Cl)cc2)C(=O)c2ccccc2C1=O | – | 0.211 µM (active) |
| COc1cccc(C2C3=C(N=c4s/c(=C\c5ccccc5O)c(=O)n42)c2ccccc2CC3)c1OC (stereo unspecified) | – | 2.99 µM (active) |
| COc1ccc(Cl)cc1NC(=O)c1sc(-n2nc(C)c(Cc3ccccc3)c2C)nc1C | 28.8 | – |
| CCN(CC)CCC(c1ccc2c(c1)OCO2)c1c(O)cc(OC)cc1OC (stereo unspecified) | – | 4.22 µM (active) |
| COc1ccc(C(=O)N2CCC3(CC2)COc2ccccc2CN3)cc1 | – | 10.6 µM (active) |
| O=C1NCCCCCCN(C(=O)c2cnccn2)[C@H]2CCCC[C@@H]12 | 15.9 | – |
| Cc1nc(N2CCN(C)CC2)c2c3c(sc2n1)CCCC3 | 63.3 | – |
| COc1cc2nc(NCCC(C)C)n3nc(-c4ccccc4)nc3c2cc1OC | – | 0.422 µM (active) |
| COc1ccc(-n2nc(C3CCN([S+](=O)([O-])c4cccc(C(F)(F)F)c4)CC3)[nH]c2=O)cc1 | 0 | – |
| O=C(Nc1ccc([N+](=O)[O-])cc1)Nc1ccc(OC(F)F)c(Cl)c1 | – | 2.66 µM (active) |
| COc1ccc2c(c1)c(=O)c(S(=O)(=O)c1ccc(F)cc1)cn2CC(=O)Nc1ccc(C)cc1C | 32.9 | – |
| N#Cc1ccccc1CN1CCC([C@@H]2CNC[C@H]2CO)CC1 | 24.7 | – |

Reference: PubChem BioAssay AID1347416 (National Center for Advancing Translational Sciences (NCATS), 2020)
